Screen size: about 53,000 sequences; about 3,700 (7%) were called active.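 Rule for the calls: active = gene knockdowns whose robust z-score for IL-1 alpha signal is at least 2 or at most -2, so actives lie on both sides; inactive = the rest.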 The entries come from a sample that favours actives as a whole.
assay: Components of the Cytosolic LPS Sensing Pathway: Gene Identification via Genome-wide siRNA Screen; conditions: RAW264.7 macrophages, IL-1a HTRF, actives lie on both sides, screened at 100 nM (by protocol), cells primed 5 h with Pam3CSK4 first;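 note: robust z of the log signal after scaling to non-targeting control siRNA wells of the plate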
Outline: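 Using IL-1a HTRF as read-out, the screen measured release from RAW264.7 cells after 48h siRNA knockdown (100 nM), 5 h Pam3CSK4 priming and 24 h cytosolic LipidA. Values were expressed relative to negative-control wells as robust z-scores.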

z-score, active:
GGAAAACCUACCGAAGUUATT against Irf3 2.79
CCACACUUAGUCAUUUUCUTT against Paral1 -2.06
GGUGGAUAUUCCAUCUAUUTT against Snx14 2.76
GGGUGUGAGGGAUUUCAUCTT against Ndufa2 2.22
CCCUAACUUAAUAAAACCUTT against Triobp -2.41
CACAGAACAUCAUCUCCCATT against Olfr887 -2.79
GGACAAGUGCCUCUCACCATT against Glis2 -3.25
GGGUACAAAGGCUGUAGUUTT against Sec61a1 -2.42
CGGCUUGCUACUUUGGAACTT against Gda 2.55
GGAAAUCGAGGACUUAUACTT against Wnk4 3.54
GCACGAUGUCUCAGCUCUATT against Nipal3 -2.89
CCUUUAACUUUCUCCUACCTT against Nfkbid 3.45
GGAGGAAGAGGAGAAUCUATT against Supt6 -2.57
GGGAUGUUUAGGUCACCUUTT against 4933434M16Rik -2.35
GGAAUCCUCGGCAGAUAAATT against Rpl24 2.31
GCUUCUGUCAUAAUGAUAUTT against Pramel6 -2.33
CAGUUUUUGGUCUCUAUCUTT against Olfr113 2.27
GGACAAAAUCACCUCACUUTT against Olfr1135 -3.29
GCCAAACGUGGGUUUGAUATT against Ccna1 4.74
CCUGUACAGUUGGAAACAUTT against Snrpd1 -2.02
GGUCAGGUCUUUUUAUACATT against Zfp354a 2.56

z-score, inactive:
GGAAGUAGCCCAGAAGUGUTT against Rad51d -0.337
CCUGAAAUCCUGUAGCUACTT against Pgap3 1.35
GGAAGUCUGUCCAAAGCAUTT against Olfr190 0.248
GAAAGAAACGGCAGAUUGCTT against Vmn2r122 0.133
CGACAACACAGUUAUUAUUTT against Pld1 0.338
GGAAGAAAACAUUUAGCCCTT against Mmd2 0.504
GGUGAUGGAAGUUAGUGUGTT against Bet1 -1.34
GGACUUGGGUUUCAAUUCCTT against Ddx27 -0.876
GGAAAGACAAAGAACUCUATT against Ssu72 -0.535
GCCCAUCUGAUGAAUACAATT against Mrto4 1.45
GGACCUUUUAUCUGAAAUGTT against Papln 1.54
GGUACUAAAUCAAACAUCCTT against Angpt1 0.578
GCAUAAUGGAUGGAAAGUCTT against Tasp1 1.1
GGGAAUAUUUUCAAGUUGCTT against Tmem14a 0.795
GCGUGAGCUUAAGAAGCAATT against Leng8 1.46
CGACAAUACUCUCUUCAAGTT against Fst 0.691
GGAGGUGUUCAUUGAAGUCTT against Nudcd2 -0.356
GGAUGUUGGUACUUUUUGATT against Pwp1 -0.254
GCUCCUACGUGUCAGCCUUTT against Skor1 -0.815
GGCACAACUGAUUUUGAAATT against Ifngr2 -0.362
GGUCGACAGUUAAAAUGAUTT against Bpifc -0.431
GGAAGUGACCUGUCUGAAGTT against Gramd1a 0.641
CCCAAAUACCUACCAUCUCTT against Slc4a9 -0.44
GGUGCCCAUAAUAGCCAUCTT against Polr2c -1.02
GUCCCUGAACCUGUGGUAUTT against Emp3 1.26
GGGAAGCAAUAAGUCGCCUTT against Shc4 0.394
CGUCAAAGGAGACAGCUUUTT against Rbm15b 1.56
GGGAAUAUCACAGGUGCCATT against Axl -0.737
GCCAGGAGUACUGUAUAUATT against Spint1 -0.366
GGAUCUAGGAGCUGAUUAUTT against Mecr -1.18
CGAUAUGAAGCGAAAUAUCTT against Pmpca 0.528
CCUAAAGACGUGCAAUAUGTT against Zfp287 0.526
GGGAUCAAGUUAAAUAGACTT against Snhg16 -0.184
GGAGAAGUAAAACUCGAAGTT against Rwdd2a 0.276
CCUUGACCCAGAUUGAGAATT against Xkr6 0.363
GGAGGCAGCCAAAGAAAACTT against Bmp8a 0.462
GGCAAGAAAGGACCAAUGGTT against Cln8 0.206
GGACUUGAGUCAGCUCAUCTT against Fastk -1.38
CGAAGUGAAAAGUAUGACCTT against Lrrc72 -0.083
GCCUUGACGAUAGAUUAUUTT against Irf2 1.36
GGACCAUCUCUUUGAUUGGTT against Olfr424 -1.12
CCCACCUAGGUUCAUCCCATT against Fat1 -1.4
GCGUGAGGAUGUAGACUACTT against Mmp12 0.699
GGGCUAUCUAUCAUAGUUUTT against Scp2 1.17
AAUAAAAGUGUCCUCUGUGTT against Olfr242 0.202
GGAAGAAAUGCAUAAUGCATT against Mesd 0.236
GGUGGAACAGGCAGAAUUCTT against Syn2 1.92
GCCAGUUUGUGUGCAAAAATT against Lrp1 -0.551
GGAUUUUGUGAAUAAAUGCTT against Map2k1 1.31
GAGCAGAGGAUUGAUGCACTT against Nlrp4g 0.918
GGAGAAAGCUCGAAAAUGGTT against Prpf8 -1.61
GGAUAGAAAAUCUGUGUUUTT against Trim60 -0.401
GGCCUUGAAAGCCAUUGGUTT against Kmo -0.728
GCAUAAAGCAGUCAUGCUUTT against Gskip -0.989
GGAUGAUUGCUGACGUGGATT against Bax 0.299
GGUACCUCUGUAUUCAGCCTT against Olfr121 0.78
CCGAAAUGUGUGUUUUAAATT against Vapb 1.57
GGAGAUGGCACAGUCAGUCTT against Slc22a8 -0.338
GCAUGUUUACGUUCCUGACTT against Slc2a12 -0.0386
CCAUCGUCCAAAGUACAUGTT against Rbp4 -1.39
CCUCAUUUAGAUGUCUUGATT against Ran -0.0987
GGAGGAUGAGAAAGAAGAGTT against Gja8 -0.176
GCGUAUUACAGACAGUGACTT against Izumo1 0.023
GGAAAGAGGAAGAUAAAGUTT against 2310002L09Rik -1.17
CCAAGCGAAAUCGAGGUGUTT against Omt2b 0.931
GGAGUUUACGGCUAUUGACTT against Adap2 -0.884
GGUCUUUGUACAUCAAUGUTT against Zfp677 -0.241
GCCAAUGAAAGAGACGUAGTT against Fam81a -0.421
GGAGUUGUGAAUUUCUCGUTT against Sri -0.198
GGAUUUAAAUCACCUGUAATT against Tdpoz1 -0.864
GCUGACAAAACUGCUAAACTT against Ctnnb1 0.948
GAUCCUCACGAAAUAGGUATT against Olfr1372-ps1 0.737
GGAAUCAUUGACGUAAUCATT against Chil3 1.99
GCUGAAUCACUACCAGUCATT against Zfp462 1.27
GGCAGAUGGUAUCAGCUGUTT against Cd248 -1.11
GGAGGUCACCUUCUCAAACTT against Mrgprf 0.374
GGGUCCAAAAGAAAAGUGUTT against Zc2hc1c 0.784
CCAUUGGAUUGGAACUGGATT against Dhx57 -0.288
GGUGGACAUGUGGAAUGAUTT against Ubxn11 0.463
GGCAGCAUGAUUAUUUCAATT against Gm4861 -0.0747
GCCAAGAUGGUUAAAUACCTT against Ankrd34b -1.64
GGUGGUCUUUUCCCAGCAGTT against Msrb3 0.793
GGACAUGUCGGAUGGCUUCTT against P4ha1 0.212
GGCUUCCUAUCUGAUUACUTT against Acsl4 0.498
GGAAAUCAGCUGAAUUACUTT against Dicer1 1.07
CCUCAAACUAACCACUCACTT against Olfr1045 -1.13
GGAAAGAAAAAUGAAGCUUTT against Tmem167b -0.548

Reference: PubChem BioAssay AID1508600 (Functional Genomics Laboratory (NCATS/FGL), 2020)
